# Experimental data as given in PubChem BioAssay (EPA / NIEHS).
# Values joined by “and” are separate entries in the source; they are usually repeats but may differ in a detail not shown here. Equal entries are not always repeated. Inconclusive results are not listed. The source holds several records for some structures; these can differ, active in one and inactive in another. Active and inactive are the calls of the source. Rule for the calls: active = hit-call score of the fitted dose curve at least 0.9, where 1 is the maximum; inconclusive = response in the unintended direction; inactive = score below 0.9.
# Assays:
# [1] = target: Serine/threonine-protein phosphatase PP1-alpha catalytic subunit (Homo sapiens) (UniProt P62136); assay: NVS_ENZ_hPPP1CA: NovaScreen (NVS) Enzymatic Assay for human Protein Phosphatase 1 Aatalytic subunit Alpha (PPP1CA) (AID 2283200)
# Method in brief: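 Recombinant enzyme activity read by fluorescence with electrophoretic mobility shift separating substrate from product, 1.33 h after dosing; loss of signal vs DMSO baseline. Primary screen in duplicate at 25 uM; actives retested in concentration-response up to 50 uM.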
# [2] = target: Tyrosine-protein phosphatase non-receptor type 13 (Homo sapiens) (UniProt Q12923); assay: NVS_ENZ_hPTPN13: NovaScreen (NVS) Enzymatic Assay for human Protein Tyrosine Phosphatase Non-receptor Type 13 (PTPN13) (AID 2283205)
# Method in brief: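 Cell-free assay of recombinant human PTPN13 with a fluorescent substrate, product separated by electrophoretic mobility shift and read 0.5 h after dosing. Primary screen at 25 uM in duplicate, then concentration-response up to 50 uM. Loss of signal fitted against DMSO.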
# [3] = target: human Protein Tyrosine Phosphatase Non-receptor Type 2 (PTPN2), PTPN2 (gene 5771) (UniProt P17706); assay: NVS_ENZ_hPTPN2: NovaScreen (NVS) Enzymatic Assay for human Protein Tyrosine Phosphatase Non-receptor Type 2 (PTPN2) (AID 2283207)
# Method in brief: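 Cell-free recombinant enzyme with fluorescent substrate, product separated by electrophoretic mobility shift; read 1 h after dosing. Primary screen single concentration (25 uM) in duplicate; actives followed in concentration series; loss of signal versus DMSO.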
# [4] = target: Tyrosine-protein phosphatase non-receptor type 14 (Homo sapiens) (UniProt Q15678); assay: NVS_ENZ_hPTPN14: NovaScreen (NVS) Enzymatic Assay for human Protein Tyrosine Phosphatase Non-receptor Type 14 (PTPN14) (AID 2283206)
# Method: NVS_ENZ_hPTPN14 is a biochemical, single-readout assay that uses extracted gene-proteins in a cell-free assay. Measurements were taken 0.5 hour after chemical dosing in a 384-well plate.NVS_ENZ_hPTPN14 is one of one assay component(s) measured or calculated from the NVS_ENZ_hPTPN14 assay. It is designed to make measurements of enzyme activity, a form of enzyme reporter, as detected with fluorescence intensity signals by Fluorescence and electrophoretic mobility shift technology.Data from the assay component NVS_ENZ_hPTPN14 was analyzed into 1 assay endpoint. This assay endpoint, NVS_ENZ_hPTPN14, was analyzed in the positive analysis fitting direction relative to DMSO as the negative control and baseline of activity. Using a type of enzyme reporter, loss-of-signal activity can be used to understand changes in the enzymatic activity as they relate to the gene PTPN14. Furthermore, this assay endpoint can be referred to as a primary readout, because this assay has produced multiple assay endpoints where this one serves a enzymatic activity function. To generalize the intended target to other relatable targets, this assay endpoint is annotated to the phosphatase intended target family, where the subfamily is non-receptor tyrosine phosphatase. […]
# [5] = target: human Protein Tyrosine Phosphatase Non-receptor Type 1 (PTPN1), PTPN1 (gene 5770) (UniProt P18031); assay: NVS_ENZ_hPTPN1: NovaScreen (NVS) Enzymatic Assay for human Protein Tyrosine Phosphatase Non-receptor Type 1 (PTPN1) (AID 2283201)
# Method in brief: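 Cell-free fluorogenic-substrate activity assay on recombinant enzyme, read 1.33 h after dosing by fluorescence and electrophoretic mobility shift; loss of signal vs DMSO baseline. Primary screen in duplicate at 25 uM, hits then run in concentration-response up to 50 uM.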
# [6] = target: Tyrosine-protein phosphatase non-receptor type 11 (Homo sapiens) (UniProt Q06124); assay: NVS_ENZ_hPTPN11: NovaScreen (NVS) Enzymatic Assay for human Protein Tyrosine Phosphatase Non-receptor Type 11 (PTPN11) (AID 2283202)
# Method in brief: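 Recombinant human PTPN11 activity on a fluorescent substrate, with substrate/product separated by electrophoretic mobility shift; read 0.5 h after dosing, loss of signal vs DMSO. Duplicate 25 uM screen, then concentration-response up to 50 uM.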
# [7] = target: human Phosphatase and Tensin Homolog (PTEN), PTEN (gene 5728) (UniProt P60484); assay: NVS_ENZ_hPTEN: NovaScreen (NVS) Enzymatic Assay for human Phosphatase and Tensin Homolog (PTEN) (AID 2283203)
# Method in brief: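 Cell-free recombinant human PTEN with fluorescent substrate; product separated by electrophoretic mobility shift and read by fluorescence 1 h after dosing. Primary screen in duplicate at 25 uM, actives followed in concentration series versus DMSO.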
# PPP2CA (gene 5515) = PPP2CA (gene 5515) (UniProt P67775); assay: NVS_ENZ_hPPP2CA: NovaScreen (NVS) Enzymatic Assay for human Protein Phosphatase 2 Aatalytic subunit Alpha (PPP2CA) (AID 2283199)
# Method: (§1) NVS_ENZ_hPPP2CA is a biochemical, single-readout assay that uses extracted gene-proteins in a cell-free assay. Measurements were taken 1.33 hours after chemical dosing in a 384-well plate.NVS_ENZ_hPPP2CA is one of one assay component(s) measured or calculated from the NVS_ENZ_hPPP2CA assay. It is designed to make measurements of enzyme activity, a form of enzyme reporter, as detected with fluorescence intensity signals by Fluorescence and electrophoretic mobility shift technology.Data from the assay component NVS_ENZ_hPPP2CA was analyzed into 1 assay endpoint. This assay endpoint, NVS_ENZ_hPPP2CA, was analyzed in the positive analysis fitting direction relative to DMSO as the negative control and baseline of activity. Using a type of enzyme reporter, loss-of-signal activity can be used to understand changes in the enzymatic activity as they relate to the gene PPP2CA. Furthermore, this assay endpoint can be referred to as a primary readout, because this assay has produced multiple assay endpoints where this one serves a enzymatic activity function. To generalize the intended target to other relatable targets, this assay endpoint is annotated to the phosphatase intended target family, where the subfamily is serine/threonine phosphatase.
# (§2) Binding assays used specific radioligands (tritiated, iodinated) with non-radioactive competitive displacement ligands in agonist or antagonist protocols (as indicated) and various reference compounds and inhibitors to titrate specific binding to receptors and transporters. Most enzyme assays (CYPs, kinases, phosphatases, proteases, HDACs) used recombinant protein and specific substrates (fluorescence mostly, some colorimetric and radioactive) and inhibitors, followed by a biochemical separation of substrate and product. All assays for the biochemical HTS were initially run in duplicate at a single concentration (10 uM for CYP450 assays and 25 uM for all others). Assay-chemical combinations meeting a pre-defined threshold (e.g., 30% inhibition and other criteria defined below) were then run in singleton concentration-response format with maximum concentration of 20 uM for CYPs and 50 uM for all others. Each assay was run with positive and negative controls, and concurrent controls on every plate. The follow-up (secondary) screen tested active chemical-pairs in concentration series, as well as a few additional assays not tested in the primary screen, some selected negative inactives, and several cases re-run in the concentration series for confirmatory purposes.
# [8] = target: Tyrosine-protein phosphatase non-receptor type 12 (Homo sapiens) (UniProt Q05209); assay: NVS_ENZ_hPTPN12: NovaScreen (NVS) Enzymatic Assay for human Protein Tyrosine Phosphatase Non-receptor Type 12 (PTPN12) (AID 2283204)
# Method: as §1, with “NVS_ENZ_hPTPN12” for “NVS_ENZ_hPPP2CA”, “plate.NVS_ENZ_hPTPN12” for “plate.NVS_ENZ_hPPP2CA”, “NVS_ENZ_hPTPN12,” for “NVS_ENZ_hPPP2CA,”, “PTPN12.” for “PPP2CA.”, “non-receptor tyrosine” for “serine/threonine”
# as §2
# [9] = target: human Protein Phosphatase, Mg2+/Mn2+ Dependent 1A (PPM1A), PPM1A (gene 5494) (UniProt P35813); assay: NVS_ENZ_hPPM1A: NovaScreen (NVS) Enzymatic Assay for human Protein Phosphatase, Mg2+/Mn2+ Dependent 1A (PPM1A) (AID 2283198)
# Method in brief: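 Cell-free recombinant PPM1A phosphatase assay with fluorescent substrate, read 1 h after dosing by electrophoretic mobility shift. Chemicals screened in duplicate at 25 uM, then in concentration-response up to 50 uM; loss of activity versus DMSO.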
# Chain of Tyrosine-protein phosphatase non-receptor type 13 (Homo sapiens) (Q12923 whole entry, looked up): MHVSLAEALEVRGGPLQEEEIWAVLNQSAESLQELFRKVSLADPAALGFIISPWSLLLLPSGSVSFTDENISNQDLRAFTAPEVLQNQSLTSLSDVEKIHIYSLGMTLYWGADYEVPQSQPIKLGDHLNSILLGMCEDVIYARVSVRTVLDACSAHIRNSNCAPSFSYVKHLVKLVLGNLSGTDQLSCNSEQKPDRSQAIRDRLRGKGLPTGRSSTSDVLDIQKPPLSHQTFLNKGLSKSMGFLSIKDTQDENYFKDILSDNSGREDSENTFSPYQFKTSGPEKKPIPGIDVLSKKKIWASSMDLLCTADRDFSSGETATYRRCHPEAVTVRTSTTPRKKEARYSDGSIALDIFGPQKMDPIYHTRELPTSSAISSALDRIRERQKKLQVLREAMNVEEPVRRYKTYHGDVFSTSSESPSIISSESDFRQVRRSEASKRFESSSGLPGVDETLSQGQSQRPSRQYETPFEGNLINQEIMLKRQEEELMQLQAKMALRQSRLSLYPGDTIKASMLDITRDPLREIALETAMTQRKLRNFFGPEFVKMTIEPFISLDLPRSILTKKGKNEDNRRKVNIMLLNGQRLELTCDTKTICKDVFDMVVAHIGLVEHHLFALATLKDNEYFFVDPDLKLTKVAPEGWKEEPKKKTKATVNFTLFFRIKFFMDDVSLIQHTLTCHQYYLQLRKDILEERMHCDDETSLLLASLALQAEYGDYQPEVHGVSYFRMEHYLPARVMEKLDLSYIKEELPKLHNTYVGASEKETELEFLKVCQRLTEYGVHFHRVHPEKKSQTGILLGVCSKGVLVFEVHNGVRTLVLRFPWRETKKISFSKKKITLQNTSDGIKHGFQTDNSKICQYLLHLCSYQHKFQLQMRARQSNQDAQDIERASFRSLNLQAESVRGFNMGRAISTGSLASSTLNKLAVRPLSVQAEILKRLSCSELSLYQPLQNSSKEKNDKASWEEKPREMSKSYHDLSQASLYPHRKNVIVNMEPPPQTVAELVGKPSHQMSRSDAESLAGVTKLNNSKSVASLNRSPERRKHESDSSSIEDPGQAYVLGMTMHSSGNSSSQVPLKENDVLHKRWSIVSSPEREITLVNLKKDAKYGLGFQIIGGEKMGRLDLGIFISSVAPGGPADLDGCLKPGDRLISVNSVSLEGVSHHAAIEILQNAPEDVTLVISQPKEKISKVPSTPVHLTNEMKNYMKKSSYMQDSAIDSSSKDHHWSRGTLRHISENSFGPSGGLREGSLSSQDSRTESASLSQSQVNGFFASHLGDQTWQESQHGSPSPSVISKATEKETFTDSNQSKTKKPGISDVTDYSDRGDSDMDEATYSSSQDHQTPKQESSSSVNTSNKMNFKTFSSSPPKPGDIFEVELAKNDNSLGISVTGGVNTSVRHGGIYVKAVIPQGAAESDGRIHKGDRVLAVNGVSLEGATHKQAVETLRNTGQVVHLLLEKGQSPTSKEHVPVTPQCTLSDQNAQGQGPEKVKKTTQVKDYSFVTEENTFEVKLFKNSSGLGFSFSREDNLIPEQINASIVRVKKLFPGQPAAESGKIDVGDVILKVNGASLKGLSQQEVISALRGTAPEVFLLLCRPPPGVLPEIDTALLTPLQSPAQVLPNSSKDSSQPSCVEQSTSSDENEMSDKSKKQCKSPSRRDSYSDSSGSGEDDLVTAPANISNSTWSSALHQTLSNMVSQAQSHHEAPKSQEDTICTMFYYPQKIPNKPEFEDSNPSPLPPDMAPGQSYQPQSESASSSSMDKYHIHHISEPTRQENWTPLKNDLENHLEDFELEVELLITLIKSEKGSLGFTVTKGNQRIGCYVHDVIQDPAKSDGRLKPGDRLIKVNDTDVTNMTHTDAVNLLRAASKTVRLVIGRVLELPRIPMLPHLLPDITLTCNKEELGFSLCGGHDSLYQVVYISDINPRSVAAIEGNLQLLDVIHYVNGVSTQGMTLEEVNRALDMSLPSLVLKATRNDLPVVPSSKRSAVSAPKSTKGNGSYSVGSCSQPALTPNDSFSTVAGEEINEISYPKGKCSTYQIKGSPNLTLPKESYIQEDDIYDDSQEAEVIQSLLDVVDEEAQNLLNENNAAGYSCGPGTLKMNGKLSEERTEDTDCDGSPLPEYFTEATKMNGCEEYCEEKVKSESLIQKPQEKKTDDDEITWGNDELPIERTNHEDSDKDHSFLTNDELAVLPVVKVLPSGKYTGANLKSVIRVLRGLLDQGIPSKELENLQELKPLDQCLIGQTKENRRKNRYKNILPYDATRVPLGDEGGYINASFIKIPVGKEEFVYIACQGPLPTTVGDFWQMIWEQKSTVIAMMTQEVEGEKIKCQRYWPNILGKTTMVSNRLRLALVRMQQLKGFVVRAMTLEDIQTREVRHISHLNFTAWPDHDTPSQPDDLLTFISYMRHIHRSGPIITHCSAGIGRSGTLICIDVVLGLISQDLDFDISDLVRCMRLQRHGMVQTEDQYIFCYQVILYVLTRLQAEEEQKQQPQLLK
# Chain of Tyrosine-protein phosphatase non-receptor type 12 (Homo sapiens) (Q05209 whole entry, looked up): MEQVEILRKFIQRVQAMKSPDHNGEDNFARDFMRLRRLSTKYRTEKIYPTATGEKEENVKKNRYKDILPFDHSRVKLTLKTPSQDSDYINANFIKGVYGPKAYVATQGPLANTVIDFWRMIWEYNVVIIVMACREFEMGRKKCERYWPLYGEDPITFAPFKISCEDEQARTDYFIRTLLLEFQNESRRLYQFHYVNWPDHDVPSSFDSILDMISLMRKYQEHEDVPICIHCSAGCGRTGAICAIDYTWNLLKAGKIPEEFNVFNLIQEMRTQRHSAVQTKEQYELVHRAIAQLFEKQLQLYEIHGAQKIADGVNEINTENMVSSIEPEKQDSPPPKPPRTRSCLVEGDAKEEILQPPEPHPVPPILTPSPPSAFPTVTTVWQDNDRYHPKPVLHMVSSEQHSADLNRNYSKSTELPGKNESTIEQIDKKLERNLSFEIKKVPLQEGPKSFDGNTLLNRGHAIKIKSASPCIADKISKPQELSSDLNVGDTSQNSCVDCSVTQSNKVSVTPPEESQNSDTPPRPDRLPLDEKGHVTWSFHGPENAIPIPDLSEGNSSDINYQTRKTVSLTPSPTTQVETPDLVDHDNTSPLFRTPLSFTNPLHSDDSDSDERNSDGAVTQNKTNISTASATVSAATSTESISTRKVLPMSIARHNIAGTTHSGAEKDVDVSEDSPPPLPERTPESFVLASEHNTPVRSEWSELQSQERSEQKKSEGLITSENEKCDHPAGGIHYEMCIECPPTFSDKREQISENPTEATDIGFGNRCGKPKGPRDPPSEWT
# Chain of Serine/threonine-protein phosphatase PP1-alpha catalytic subunit (Homo sapiens) (P62136 whole entry, looked up): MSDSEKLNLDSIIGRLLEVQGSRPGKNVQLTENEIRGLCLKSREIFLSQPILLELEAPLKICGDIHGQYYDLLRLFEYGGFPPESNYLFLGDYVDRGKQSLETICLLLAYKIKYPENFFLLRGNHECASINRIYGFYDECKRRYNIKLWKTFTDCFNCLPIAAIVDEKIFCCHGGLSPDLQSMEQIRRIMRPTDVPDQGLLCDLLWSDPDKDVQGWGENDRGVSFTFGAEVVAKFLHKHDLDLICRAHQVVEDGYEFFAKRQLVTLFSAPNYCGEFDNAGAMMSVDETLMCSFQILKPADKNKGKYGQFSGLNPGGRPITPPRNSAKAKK
# Chain of human Phosphatase and Tensin Homolog (PTEN), PTEN (gene 5728) (P60484 whole entry, looked up): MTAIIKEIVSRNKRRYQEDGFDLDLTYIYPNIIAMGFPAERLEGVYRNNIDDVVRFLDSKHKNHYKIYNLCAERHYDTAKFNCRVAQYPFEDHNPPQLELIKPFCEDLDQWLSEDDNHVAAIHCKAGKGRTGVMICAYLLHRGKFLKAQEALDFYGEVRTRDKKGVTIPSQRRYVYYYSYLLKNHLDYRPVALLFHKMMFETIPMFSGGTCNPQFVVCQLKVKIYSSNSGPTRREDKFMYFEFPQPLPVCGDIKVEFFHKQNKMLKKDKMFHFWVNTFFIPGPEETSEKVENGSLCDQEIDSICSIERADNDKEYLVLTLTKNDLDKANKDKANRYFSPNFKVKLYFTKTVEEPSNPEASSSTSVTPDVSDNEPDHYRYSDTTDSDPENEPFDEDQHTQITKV
# Chain of Tyrosine-protein phosphatase non-receptor type 11 (Homo sapiens) (Q06124 whole entry, looked up): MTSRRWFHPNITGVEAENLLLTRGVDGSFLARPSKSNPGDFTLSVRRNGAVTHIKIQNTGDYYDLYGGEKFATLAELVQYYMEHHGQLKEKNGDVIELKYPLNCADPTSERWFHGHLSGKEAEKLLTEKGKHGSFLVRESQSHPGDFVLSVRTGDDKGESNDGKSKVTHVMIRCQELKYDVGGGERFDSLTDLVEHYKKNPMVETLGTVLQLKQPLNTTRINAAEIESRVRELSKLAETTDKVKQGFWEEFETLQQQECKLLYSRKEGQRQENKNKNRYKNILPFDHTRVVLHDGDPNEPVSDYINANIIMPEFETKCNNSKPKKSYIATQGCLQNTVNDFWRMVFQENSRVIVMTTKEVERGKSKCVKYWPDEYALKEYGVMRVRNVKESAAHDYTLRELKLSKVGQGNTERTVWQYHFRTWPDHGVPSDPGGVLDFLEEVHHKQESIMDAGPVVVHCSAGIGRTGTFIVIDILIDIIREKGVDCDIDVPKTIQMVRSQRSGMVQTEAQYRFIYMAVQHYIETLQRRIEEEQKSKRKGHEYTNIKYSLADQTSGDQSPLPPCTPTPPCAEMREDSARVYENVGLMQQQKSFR
# Chain of human Protein Tyrosine Phosphatase Non-receptor Type 1 (PTPN1), PTPN1 (gene 5770) (P18031 whole entry, looked up): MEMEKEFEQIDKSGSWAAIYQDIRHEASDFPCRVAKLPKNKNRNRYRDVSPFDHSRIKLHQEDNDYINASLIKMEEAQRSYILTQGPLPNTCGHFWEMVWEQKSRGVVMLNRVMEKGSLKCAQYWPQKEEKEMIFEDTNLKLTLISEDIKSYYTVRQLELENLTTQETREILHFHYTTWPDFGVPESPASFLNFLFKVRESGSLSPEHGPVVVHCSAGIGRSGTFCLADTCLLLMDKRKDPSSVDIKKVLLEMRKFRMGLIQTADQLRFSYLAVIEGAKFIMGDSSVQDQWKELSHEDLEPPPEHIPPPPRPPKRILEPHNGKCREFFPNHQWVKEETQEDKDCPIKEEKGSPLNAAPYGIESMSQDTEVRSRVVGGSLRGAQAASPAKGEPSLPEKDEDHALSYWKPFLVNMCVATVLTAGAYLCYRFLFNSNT
smiles,measurement,setting,value
COC(=O)c1ccccc1S(=O)(=O)NC(=O)N(C)c1nc(C)nc(OC)n1,outcome,[1],inactive
same,outcome,[2],inactive
same,outcome,[3],inactive
C[C@H]1[C@H](c2ccc(Cl)cc2)SC(=O)N1C(=O)NC1CCCCC1,outcome,[4],inactive
CN1CSC(=S)N(C)C1,outcome,[3],inactive
N#Cc1c(Cl)c(Cl)c(Cl)c(C#N)c1Cl,outcome,[5],inactive
same,AC50,[6],40 µM (active)
same,outcome,[7],inactive
CCS(=O)(=O)c1cccnc1S(=O)(=O)NC(=O)Nc1nc(OC)cc(OC)n1,outcome,[7],inactive
[2H]C1([2H])[n+]2ccccc2-c2cccc[n+]2C1([2H])[2H],AC50,[1],4.96 µM (active)
same,outcome,[6],inactive
same,AC50,[7],2.29 nM (active)
ClC1C(Cl)C(Cl)C(Cl)C(Cl)C1Cl (configuration not stated),outcome,[7],inactive
Oc1cc(Cl)ccc1Oc1ccc(Cl)cc1Cl,outcome,PPP2CA (gene 5515),inactive
same,outcome,[6],inactive
same,outcome,[8],inactive
O=C(O)C(F)(F)C(F)(F)C(F)(F)C(F)(F)C(F)(F)C(F)(F)C(F)(F)F,AC50,PPP2CA (gene 5515),25 µM (active)
same,AC50,[1],0.493 µM (active)
same,outcome,[5],inactive
same,outcome,[6],inactive
same,outcome,[7],inactive
same,outcome,[8],inactive
same,outcome,[2],inactive
same,outcome,[3],inactive
CC(C)(C)C(O)C(Oc1ccc(Cl)cc1)n1cncn1 (configuration not stated),outcome,PPP2CA (gene 5515),inactive
same,outcome,[7],inactive
same,outcome,[8],inactive
same,outcome,[2],inactive
same,outcome,[3],inactive
O=C1c2ccccc2C(=O)N1SC(Cl)(Cl)Cl,outcome,[3],inactive
C#CCN1C(=O)COc2cc(F)c(N3C(=O)C4=C(CCCC4)C3=O)cc21,outcome,[3],inactive
Cc1[nH]c(=O)n(C(C)(C)C)c(=O)c1Cl,outcome,[5],inactive
O=S(=O)(O)C(F)(F)C(F)(F)C(F)(F)C(F)(F)C(F)(F)C(F)(F)C(F)(F)C(F)(F)F,outcome,[9],inactive
same,AC50,PPP2CA (gene 5515),7.02 µM (active) and 5.37 µM (active)
same,AC50,[1],11.5 µM (active) and 18.4 µM (active)
same,AC50,[5],26.9 µM (active)
same,outcome,[5],inactive
same,AC50,[6],19.6 µM (active) and 15.5 µM (active)
same,AC50,[7],7.35 µM (active) and 26.9 µM (active)
same,AC50,[8],20.7 µM (active) and 30 µM (active) and 30.1 µM (active)
same,AC50,[2],10.5 µM (active) and 36.6 µM (active)
same,AC50,[3],38.9 µM (active)
CC(C)(C)C(O)/C(=C\c1ccc(Cl)cc1Cl)n1cncn1 (configuration not stated),outcome,[3],inactive
N#CN,outcome,[1],inactive
O=[N+]([O-])c1c(Cl)c(Cl)c(Cl)c(Cl)c1Cl,outcome,[1],inactive
CC[C@H](C)[C@H]1O[C@]2(C=C[C@@H]1C)C[C@@H]1C[C@@H](C/C=C(\C)[C@@H](O[C@H]3C[C@H](OC)[C@@H](O[C@H]4C[C@H](OC)[C@@H](O)[C@H](C)O4)[C@H](C)O3)[C@@H](C)/C=C/C=C3\CO[C@@H]4[C@H](O)C(C)=C[C@@H](C(=O)O1)[C@]34O)O2 (tested in a mixture with another compound),outcome,[6],inactive
same,AC50,[3],41.1 µM (active)
